# Out of some 4,300 compounds screened, about 60 (1%) were called active. For the sample, actives were picked, then their nearest neighbours and some compounds at random. Unmarked numbers belong to inactive results.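 How the source made its calls: active means inhibition of labelled peptide binding to the formyl peptide receptor of at least 65%; inactive means the rest.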
# Molecular target: fMet-Leu-Phe receptor (Homo sapiens) (UniProt P21462)
# Test: small-molecule ligands of human FPR – U937-FPR cells, fMLFK-FITC, flow cytometry, primary screen (AID 362);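 on inhibition: plate controls were buffer control wells for no effect and unlabeled fMLFF blocking peptide for full effect; higher means less cell fluorescence so more probe displaced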
# Details: fMLFK-FITC displacement; stronger effect = higher value, concentration not given here
# Sequence of fMet-Leu-Phe receptor (Homo sapiens) (P21462 whole entry, looked up): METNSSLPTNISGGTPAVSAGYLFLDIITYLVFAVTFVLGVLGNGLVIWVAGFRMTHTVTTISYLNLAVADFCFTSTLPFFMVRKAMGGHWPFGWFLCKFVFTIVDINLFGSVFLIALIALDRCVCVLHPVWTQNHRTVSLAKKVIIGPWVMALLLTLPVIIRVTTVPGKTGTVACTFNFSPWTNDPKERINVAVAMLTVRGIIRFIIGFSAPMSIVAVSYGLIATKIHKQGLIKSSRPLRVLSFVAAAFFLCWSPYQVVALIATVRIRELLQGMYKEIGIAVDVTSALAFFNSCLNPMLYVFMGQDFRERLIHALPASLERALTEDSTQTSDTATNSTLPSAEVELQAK
row,SMILES,inhibition
1,CCCCCCOC(=O)C1=C(C)NC(=O)NC1c1cc(OC)c(O)c(OC)c1 (centres undefined),inactive
2,CCOc1cc(C2C(C(=O)OC3CCCC3)=C(C)NC3=C2C(=O)C(C(=O)OC)C(C)C3)ccc1O (centres undefined),15.5%
3,CCN(CC)CCOC(=O)NCC1CC(C(C)=O)C1(C)C (centres undefined),8.3%
4,CCCc1cc2c(=O)c(-c3ccc(C(=O)OCC)o3)c(C(=O)OCC)oc2cc1OC,7.1%
5,CCCN(CCC)Cc1c(O)ccc2c(=O)c(Oc3cc(C)cc(C)c3)c(C(F)(F)F)oc12,17.9%
6,CC(C)Cn1cc(C(=O)NCc2ccco2)c2c3ccccc3n(C)c2c1=O,inactive
7,CCOCCOC(=O)C1=C(C)NC2=C(C(=O)C(C(=O)OC)C(C)C2)C1c1ccc(N(C)C)cc1 (centres undefined),31.5%
8,COc1ccc(N2C(=O)C3C4C=CC(C4)C3C2=O)cc1OC (centres undefined),inactive
9,CC(C)C(C(=O)O)n1c(O)c(C2=c3ccccc3=NC2=O)sc1=S (centres undefined),106% (active)
10,CC1(C)CC(=O)C2=C(C1)Nc1[nH]n(-c3ccccc3)c(=O)c1C2c1ccccc1F (centres undefined),55.8%
11,CCOc1ccc(CCNC(=O)c2cn(CC(C)C)c(=O)c3cc(OC)c(OC)cc23)cc1OCC,inactive
12,CCCc1ccc(Oc2c(C(F)(F)F)oc3cc(OC(C)=O)ccc3c2=O)cc1,46.4%
13,O=C1c2cccc3cccc(c23)C(=O)N1CC1CCN(C(=O)C23CC4CC(CC(C4)C2)C3)CC1,inactive
14,CC(C)c1nnc(NC(=O)C(C(C)C)N2C(=O)c3ccccc3C2=O)s1 (centres undefined),36.6%
15,COc1cc(C2C(C(=O)OC3CCCC3)=C(C)NC3=C2C(=O)CC(c2ccc(Cl)cc2)C3)ccc1OC(C)=O (centres undefined),8.8%
16,COC(=O)C1C(=O)C2=C(CC1C)NC(C)=C(C(=O)OCCOC(C)C)C2c1ccc(OC)cc1 (centres undefined),76.1% (active)
17,COCCOC(=O)C1=C(C)NC2=C(C(=O)C(C(=O)OC)C(C)C2)C1c1ccc(OC)cc1 (centres undefined),16.7%
18,CCOC(=O)C(CC)Oc1ccc2c3c(c(=O)oc2c1C)CCC3 (centres undefined),inactive
19,Cc1sc2ncn(CC(=O)NCc3cccnc3)c(=O)c2c1S(=O)(=O)N1CCC(C)CC1,inactive
20,CCC(C)(C)C1CCc2c(sc(NC(=O)C3CCCCC3C(=O)O)c2C(=O)OC)C1 (centres undefined),80.5% (active)
21,CCOC(=O)C1=C(C)NC2=C(C(=O)C(C(=O)OC)C(C)C2)C1c1ccccc1OC(C)C (centres undefined),10.1%
22,Cc1sc(NC(=O)C2C3CCC(C3)C2C(=O)O)c(C(N)=O)c1-c1ccc(C(C)(C)C)cc1 (centres undefined),82% (active)
23,COc1ccc(OC)c(NC(=O)C(C(C)C)N2C(=O)c3ccccc3C2=O)c1 (centres undefined),27.7%
24,CCCOc1ccc(C2NC(=O)NC(C)=C2C(=O)OCC(C)CCC)cc1 (centres undefined),inactive

# From PubChem BioAssay AID362 (NMMLSC, 2006)
